# Results: PubChem BioAssay AID624377 (The Scripps Research Institute Molecular Screening Center, 2012)
# Hit rate of the full screen: of about 360,000 compounds, about 680 (0.19%) were called active. The sample holds actives, similar compounds and a random draw of the others, so the mix is not that of the screen. Unmarked numbers belong to inactive results. Rule as the data show it: active = inhibition above about 25%; inactive = the rest.
# Molecular target: Arf-GAP with SH3 domain, ANK repeat and PH domain-containing protein 1 (Homo sapiens) (UniProt Q9ULH1)
# Sequence (Q9ULH1 325-724 limits assumed): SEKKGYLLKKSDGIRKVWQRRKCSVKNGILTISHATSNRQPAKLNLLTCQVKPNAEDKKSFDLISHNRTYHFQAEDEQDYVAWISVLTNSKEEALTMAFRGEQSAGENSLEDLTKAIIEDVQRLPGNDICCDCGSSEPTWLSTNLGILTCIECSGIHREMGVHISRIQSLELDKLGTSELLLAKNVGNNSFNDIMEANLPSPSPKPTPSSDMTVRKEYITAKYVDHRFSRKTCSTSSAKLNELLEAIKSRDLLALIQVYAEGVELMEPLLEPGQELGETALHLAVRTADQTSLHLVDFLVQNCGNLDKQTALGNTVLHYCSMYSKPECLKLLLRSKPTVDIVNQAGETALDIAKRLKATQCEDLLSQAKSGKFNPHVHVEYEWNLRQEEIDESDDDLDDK
# Assay: inhibitors of human ASAP1 ArfGAP activity, primary screen, biochemical, fluorescence polarization (AID 624377);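 also: 0% = vehicle with enzyme and substrate and 100% = no enzyme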
# Conditions: ASAP1-stimulated ARF1 GTP hydrolysis, GDP FP detection; at 16.5 µM; active compounds read high
row,SMILES,inhibition
1,CC(C)[C@@H](C)/C=C/[C@@H](C)[C@H]1CC[C@@H]2[C@]1(C)CCC1[C@]23C=C[C@]2(C[C@@H](O)CC[C@]12C)N(c1ccc([N+](=O)[O-])cn1)O3 (some centres not stated),7.77%
2,O=c1/c(=C/c2ccc(CNS(=O)(=O)c3ccccc3)o2)sc2n1CCN=2,26% (active)
3,CCC(=C/c1sc2ccc3ccccc3c2[n+]1C)/C=C1\Sc2ccc3ccccc3c2N1C,41.1% (active)
4,COc1ccc(NC(=O)CSc2nnnn2-c2cccc(OC)c2)cc1,3.21%
5,COCCNc1nc(Nc2ccccc2Cl)c2sc(-c3ccccc3)cc2n1,13.4%
6,CC(=O)c1ccc(S(=O)(=O)NCC2CCN(C(=O)C(=O)c3cccs3)CC2)cc1,-0.29%
7,COC(=O)[C@]12C[C@H](CC(=O)N3CCN(C(=O)C4CC4)CC3)C(=O)N(Cc3ccc4c(c3)OCO4)C1=C[C@H](C(C)(C)C)O[C@@H]2C,-0.19%
8,CC(=O)N1C[C@@H](CO)[C@@H](N(C)C(=O)C(C)(C)C)C[C@H]1c1ccccc1Br,-5.76%
9,CSc1ccc(Oc2cccc3c2S(=O)(=O)N([C@H](C)c2ccccc2)C[C@@H](COCc2ccccc2)O3)cc1C,0.74%
10,CCCCNc1cccc2c1S(=O)(=O)N[C@@H](C)CO2,5.97%
11,COC(=O)[C@]1(Cc2ccccc2)NC=C(C(=O)c2ccccc2)[C@@H]1c1cccc(OC)c1,-16.7%
12,COC(=O)C1=C(C)N(Cc2ccccc2C(F)(F)F)C(=NCC2CC2)NC1c1cccc(Cl)c1 (configuration not stated),17.5%
13,CCOc1ccccc1C(=O)N1CCC[C@@H]1C(=O)N1CCC[C@H]1C(=O)NCc1ccccc1,-4.19%
14,COc1cccc(-c2cc(NC(C)=O)c3ncc(-c4cccc(C(C)=O)c4)n3c2)c1,-0.92%
15,O=C(N/N=C/c1cccc([N+](=O)[O-])c1)C1CC(=O)N(c2ccc(Br)cc2)C1 (configuration not stated),-8.22%
16,Cc1cc2nc3c(=O)[nH]c(=O)nc-3n(C[C@H](O)[C@H](O)[C@H](O)CO)c2cc1C,0.24%
17,O=C(O)c1cccnc1Sc1ncnc2sc3c(c12)CCC3,8.49%
18,O=C1Nc2ccccc2C1=NN=Cc1ccco1,1.27%
19,CN1CCCc2nc(-c3ccccc3)ccc21,1.42%

row,SMILES,inhibition
1,COc1ccc(C(CNC(=O)c2ccc(S(=O)(=O)Nc3ccccc3C)cc2)N2CCOCC2)cc1 (configuration not stated),1.23%
2,N#Cc1ccc(OCCCN2CCC(C(O)(c3ccccc3)c3ccccc3)CC2)c(F)c1,12.3%
3,COc1cccc(CNC(=O)[C@H]2CCCN2C(=O)[C@H]2CCCN2C(=O)c2cc(F)cc(F)c2)c1,6.55%
4,CC(C)(C)c1ccc(S(=O)(=O)NCC2CCN(C(=O)C(=O)c3cc4ccccc4o3)CC2)cc1,-6.17%
5,C[C@@H]1ON(C)[C@H]2C[C@H]3c4cc(N5CCOCC5)ccc4CCN3C[C@@H]12,11.7%
6,Cc1cccc(N2Cc3ccccc3C2=NC(=O)c2ccc(Cl)nc2)c1,-4.91%
7,O=c1[nH]c(-c2ccccc2)cn1C1CCN(Cc2ccc(-c3nc4ccc(F)cc4nc3-c3ccccc3)cc2)CC1,6.64%
8,CC(=O)c1cccc(-c2cnc3c(NC=O)cc(-c4ccccc4Oc4ccccc4)cn23)c1,-4.36%
9,COC(=O)[C@]12C[C@H](CC(=O)NCc3cccc(C(F)(F)F)c3)C(=O)N(Cc3ccc4c(c3)OCO4)C1=C[C@H](COCc1ccccc1)O[C@@H]2C,2.38%
10,O=C(NCc1ccccc1)[C@@H]1CCCN1C(=O)[C@@H](NS(=O)(=O)c1ccc(F)cc1F)C1CCCCC1,-1.92%
11,CN1CCCCC(NC(=O)C(C)(C)C)C1=O (configuration not stated),-1.72%
12,COC(=O)C1=C(C)N(Cc2ccc(C(F)(F)F)cc2)C(=NCc2ccccc2)NC1c1ccccc1C(F)(F)F (configuration not stated),-2.57%
13,O=C(NCc1ccccc1)[C@H]1CCCN1C(=O)[C@H]1CCCN1C(=O)N1CCOCC1,11.6%
14,CCCN1C(=O)c2[nH]nc(-c3ccccc3)c2C1c1ccccc1 (configuration not stated),0.41%
15,CCOC(=O)Cn1c2c(n(-c3ccc(F)cc3)c1=O)C=C(c1ccccc1)[C@@H](C)C(C(=O)N(C)C1CCCCC1)=C2,-1.25%
16,CC(=O)c1cccc(-c2cnc3c(NC=O)cc(-c4ccc(N5CCN(C)CC5)cc4)cn23)c1,39.8% (active)
17,COc1cccc(CC(=O)N2CCN(C(=O)C(=O)c3cccc(C(F)(F)F)c3)CC2)c1,3.01%
18,CC(=O)N(C1=C(Cl)C(=O)c2ccccc2C1=O)c1ccc(C(=O)O)cc1,29.4% (active)
